From ChEMBL document CHEMBL4513216, “Probing the Open Global Health Chemical Diversity Library for Multistage-Active Starting Points for Next-Generation Antimalarials” (ACS Infect Dis, 2020) come the findings set out here.

Hit rate of the full screen: of about 69,000 compounds, about 8,600 (12%) showed an effect of 50% or more. The list comes from a sample in which strong results are over-represented; it also holds similar structures and randomly drawn compounds.

This assay has as its system Plasmodium berghei. Kind of assay: Screen against P. berghei liver stage (PbLuc), transformed with Luciferase, at 10uM. Particulars: tested at 10 uM. Type of assay: functional, HepG2.
As for `COc1ccc2c(c1)CC(C1CCOCC1)N(C(=O)c1ccn(C)n1)C2` (stereo not given), the INHIBITION is 2.45%. Take `O=C(CO)N1CCC(c2cncc(-c3cccc(Cl)c3)n2)CC1`: the INHIBITION is 46.6%. As for `CCN(CC(=O)Nc1cc(Cl)ccc1C)C(=O)c1ccc(=O)[nH]n1`, the figure is 23.2%; as for `Cc1ccc2c(n1)N(Cc1cccnc1)CCN(C1CCOCC1)C2`, 64.9%.

In the case of `O=S1(=O)CCC(S(=O)(=O)c2cccc(S(=O)(=O)N3CCCC3)c2)C1` (stereo not given), the INHIBITION was 36.3%. As for `Cc1nc(COC[C@@]23CCC[C@@H]2CN(Cc2nccs2)C3)cs1`, the figure is 42.6%.

For `COc1c(CNCC(O)c2ccccc2)c(C(C)C)nn1C` (stereo not given), the INHIBITION was 3.73%.

In the case of `O=C(O)COCC(=O)NC1CC2(CCCCC2)Oc2ccccc21` (stereo not given), the INHIBITION came to 3.91%.

Turning to `O=C(c1ncccn1)N1C[C@@H]2CN(CC3CC3)CCO[C@@H]2C1`, the INHIBITION amounted to 31.9%. As for `O=C(NCC(=O)N1CCCC1)c1nc(Cc2c(Cl)cccc2Cl)no1`, the figure is -32.8%.

For the compound `Cc1ccc([C@@H]2CN(S(=O)(=O)c3ccccc3)C[C@H]2N(C)C)cc1`, the INHIBITION stood at 0.818%. As for `Cn1ncc2c(=O)[nH]c(CN3CCCC3CC(C)(C)C)nc21` (stereo not given), the figure is 19.6%. Regarding `O=S(=O)(c1cc(F)ccc1F)N1CCCC1c1ccncc1` (stereo not given), the INHIBITION is recorded as 19.3%. On to `CSc1ccc(C2SCC(=O)Nc3c2c(=O)[nH]n3C2CCOCC2)cc1` (stereo not given), for which the INHIBITION was 52.1%.

Consider `Cn1nccc1NC(=O)CN1CCc2sccc2C1`, for which the INHIBITION was found to be 18.6%. As for `CC(=O)N1CCCN(C(=O)c2cnc(OC(C)C)c(Cl)c2)CC1`, the figure is 51.1%. As for `COC(=O)c1cccc(C2CNCCN2C)c1` (stereo not given), the figure is 32.7%. Consider `Cn1cnc2c1CCN(Cc1csc(-c3ccccc3)n1)C2`, for which the INHIBITION is 23.6%. For `c1cnc(N2CCC(c3cc4cccnc4[nH]3)CC2)nc1`, the INHIBITION is on record as 23.2%. As for `CS(=O)(=O)CCN1CCC(Nc2c(Cl)cccc2C#N)CC1`, the INHIBITION was found to be 52.6%.

As for `CC(C)[C@@H]1CN(CCCOc2ccc(F)cc2)C[C@H]1NS(C)(=O)=O`, the INHIBITION stood at 54.5%. As for `CCc1cc(N(C)Cc2ccno2)n2nc(C)c(C)c2n1`, the figure is -2.73%.

For `CCNc1cc2c(nn1)CCN(C(=O)CCc1c(C)noc1C)C2`, the INHIBITION is listed as 1.78%. As for `Cc1ccc2nc(C3CCCN(CC(C)C)C3)nc(O)c2c1` (stereo not given), the figure is 13.5%; as for `CNCc1cc(F)ccc1Oc1ccc(F)cc1F`, -13.7%; as for `O=c1[nH][nH]c2cn(-c3ccccc3)c(=O)n12`, 63.7%. As for `CC(C)n1ncc2c1NC(=O)CC21C(=O)Nc2cc(Cl)cc(Cl)c21` (stereo not given), the figure is 89.6%; as for `Cn1cc(CC2CCN(C(=O)NCCCc3ccc(O)cc3)C2)cn1` (stereo not given), 49.2%. For the compound `COc1ccc(OC)c(CNCc2ccnc(N3CCOCC3)c2)c1`, the INHIBITION stood at -2.53%. As for `CCOC(=O)CCCNC(=O)CN1CCN(c2ncccn2)CC1`, the figure is 1.81%. As for `Cc1nn(CCO)c(C)c1CNCc1cccnc1N(C)C`, the figure is 19.2%; as for `CCn1c(C)nnc1SCCNC(=O)c1cnc(C(C)(C)C)nc1O`, 23.6%.

`COCC(=O)N1CCC(c2cc(C(F)(F)F)c3c(C)noc3n2)CC1`: the INHIBITION stood at 9.93%. As for `OC1CCCN(Cc2cn(CC3CCN(C4CCSCC4)CC3)nn2)C1` (stereo not given), the figure is 18.3%; as for `O=C(NCCN1CCCCC1)c1ccn(-c2ccccc2)n1`, 19.6%. As for `CN(Cc1ccc([S+](C)[O-])cc1)c1ccc(Cl)cn1` (stereo not given), the figure is 33%; as for `CCC(=O)N1CCC2(C=C(C(=O)N3CCCC3)c3ccccc32)CC1`, 34.9%. Consider `Cc1cccc(-c2cc(-c3c(C)nn(CCO)c3C)c(C#N)c(N)n2)c1`, for which the INHIBITION was determined as -13.2%. As for `CCc1nc(C2CCCN(C(=O)c3cccc(C(N)=O)c3)C2)no1` (stereo not given), the figure is 19.5%; as for `CSc1nccc(N2CCN(C)C3(CCNC(=O)CC3)C2)n1` (stereo not given), -17.7%.

On to `O=C(N[C@@H]1CN(Cc2ccoc2)C[C@@H]2CCCO[C@@H]21)C1CCC1`, for which the INHIBITION is reported as 72%.

As to `COCCN(Cc1ccoc1)C(=O)c1c(F)cccc1F`, the INHIBITION is reported as -6.42%. As for `CS(=O)(=O)CCn1ccc(NC(=O)Cc2cccc(Cl)c2)n1`, the figure is 16.5%. As for `CN1CCN(c2nsc(-c3ccccc3)c2C#N)CC1`, the figure is 33.3%; as for `O=C(CC1CCCC1)N1CCC(c2nnc(-c3ccccn3)o2)CC1`, -18.1%. On to `O=C(c1n[nH]c2c1CCN(Cc1nccs1)C2)N1CCCC1`, for which the INHIBITION amounted to 18.1%.

For the compound `CCC[C@H]1CN(CCS(C)(=O)=O)C[C@@H]1NC(=O)c1cccnn1`, the INHIBITION is -25.2%.

As to `CO[C@@H]1CCN(C2CCOCC2)C[C@@H]1Cc1ccccc1`, the INHIBITION came to -84.9%.

As to `O=C(CC1CC2(CCN(CC3CC3)CC2)c2ccccc21)NC1CCC1` (stereo not given), the INHIBITION was found to be 34.4%. As for `COc1ccc(CN2C[C@H]3CC[C@@H](C2)N(Cc2snnc2C)C3)cc1`, the figure is 73.5%. As for `Cc1ccc(CN2CC[C@H](O)[C@@H](n3ccc(=O)[nH]c3=O)CC2)cc1`, the figure is 37.6%. As for `COCc1noc(Cn2c(C3CC3)nc3ccccc32)n1`, the figure is 39.2%; as for `CC(=O)N1CCCC1c1cc(Nc2nnc(C)s2)nc(C)n1` (stereo not given), 26.8%. In the case of `O=C(c1ccc(F)cc1Cl)N1CCn2c(nnc2C(F)(F)F)C1`, the INHIBITION worked out at 68.8%. With `O=C(Nc1cccnc1)[C@H]1C[C@H]2OCC[C@H]2N(C(=O)c2ccsc2)C1`, the INHIBITION is on record as 3.41%.

As to `COCC(=O)NCC1CCC(c2nnc(-c3cccnc3)o2)CC1` (stereo not given), the INHIBITION came out at -8.58%. As to `CCCc1nnc(N2CCC3(CC2)CC(=O)NC(=O)C3)o1`, the INHIBITION is recorded as -10.2%. With `CCn1ncc2c1C(COC)N(C(=O)c1ccc3c(c1)OCO3)CC2` (stereo not given), the INHIBITION worked out at -33%. As for `CN(Cc1noc(C2CC2)n1)C1CCN(CCn2cccn2)C1` (stereo not given), the figure is -45.6%; as for `c1csc(CCNc2nc(-c3ccncc3)nc3c2CCNCC3)c1`, 31.6%; as for `CCOC(=O)c1sc(NC(=O)CN2C(=O)CCC2=O)c(C#N)c1C`, 32.2%. As for `COc1ccc(C(=O)N2Cc3cc(C)ccc3OCC2CN(C)C)cc1` (stereo not given), the figure is 66.5%; as for `Cc1cnc(N2CCC3(C2)C(=O)N(C)CCN3Cc2cccnc2)nc1` (stereo not given), -50.6%; as for `Cc1cc(C)n2ncc(CN3CCC(n4cc(CCO)nn4)CC3)c2n1`, 58.6%. As for `CCc1cnc(N2CCC3(CC(=O)N(Cc4csc(C)n4)C3)C2)nc1` (stereo not given), the figure is 34.4%; as for `CCOC(=O)CN1CCC2(CC1)CC(=O)c1ccc3ccccc3c1O2`, 31.2%; as for `Cn1nc(C(=O)NCc2ccc(Cl)cc2)c2c1CCS(=O)(=O)C2`, 53.2%.

Turning to `Cc1ccc(CN2CCc3c(C(=O)N(C)C)nn(C)c3C2)s1`, the INHIBITION is listed as 8.47%. As for `CCNc1ccnc(N2CCN(Cc3ncccc3C)CC2)n1`, the figure is 51.3%; as for `Cc1ccccc1OCCC(=O)OC(C)C(=O)Nc1sccc1C(N)=O` (stereo not given), 45.1%.
